Data: the supplement of paper PMC6522484
Structures can show the parent of a compound that is named as a salt. ± gives the standard deviation of the averaged measurements.

Experiments:
DLD1 [1] = experiment: cell viability (CellTiter-Glo) relative to plate median (fraction of plate median); higher = more viable cells; settings: 10 µM, treatment time 24 h
Procedure, shortened: (§1)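 Reporter and viability luminescence were measured in colorectal cancer cells stably carrying lentiviral TCF/Wnt firefly luciferase reporters. The cells were exposed to kinase inhibitor library compounds at a final 10 µM for 24 h, starting 24 h after seeding in 384-well plates. Each well was normalised to the plate median (webcellHTS2, additive, no log transformation), and two independent replicates were averaged.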

HCT116 [2] = experiment: as above; settings: 10 µM; treatment time 24 h; reporter: TCF4/Wnt
Procedure, shortened: as §1

SW480 [3] = experiment: as above; settings: 10 µM; treatment time 24 h; reporter: 7TFP
Procedure, shortened: as §1

DLD1 [4] = experiment: TCF/Wnt firefly luciferase reporter signal relative to plate median (fraction of plate median); higher = higher Wnt reporter signal; settings: 10 µM, treatment time 24 h
Procedure, shortened: as §1

HCT116 [5] = experiment: as above; settings: 10 µM; treatment time 24 h; reporter: TCF4/Wnt
Procedure, shortened: as §1

SW480 [6] = experiment: as above; settings: 10 µM; treatment time 24 h; reporter: 7TFP
Procedure, shortened: as §1

Structure (SMILES)	cell viability (DLD1 [1]; reporter: 7TFP)	cell viability (DLD1 [1]; reporter: TCF4/Wnt)	cell viability (HCT116 [2])	cell viability (SW480 [3])	TCF/Wnt firefly luciferase reporter signal (DLD1 [4]; reporter: 7TFP)	TCF/Wnt firefly luciferase reporter signal (DLD1 [4]; reporter: TCF4/Wnt)	TCF/Wnt firefly luciferase reporter signal (HCT116 [5])	TCF/Wnt firefly luciferase reporter signal (SW480 [6])
O=C1NC(=O)/C(=C/c2ccc(-c3ccc(F)cc3O)o2)S1	1.09 ± 0.092	1.21 ± 0.028	1.19 ± 0.092	1.04 ± 0.14	0.905 ± 0.13	1.34 ± 0.47	1.7 ± 0.71	1.41 ± 0.35
Cc1cc2c(F)c(Oc3ncnn4cc(OC[C@@H](C)OC(=O)[C@H](C)N)c(C)c34)ccc2[nH]1	1.06 ± 0.042	0.938 ± 0.052	0.981 ± 0.041	1.23 ± 0.071	1.03 ± 0.11	1.135 ± 0.0071	0.852 ± 0.16	1.28 ± 0.099
C#Cc1cccc(Nc2ncnc3cc(OCCOC)c(OCCOC)cc23)c1 [Erlotinib HCl]	1.035 ± 0.0071	0.934 ± 0.034	1.14 ± 0.078	1 ± 0.013	0.888 ± 0.023	0.73 ± 0.0057	0.729 ± 0.4	0.868 ± 0.3
COc1cc2/c(=N/c3ccc(Br)cc3F)nc[nH]c2cc1OCC1CCN(C)CC1 [Vandetanib (Zactima)]	0.921 ± 0.18	1.08 ± 0.057	1.14 ± 0.085	1.2 ± 0.035	0.9625 ± 0.0035	0.773 ± 0.093	0.916 ± 0.081	1.2 ± 0.092
COc1cc(OC)c(/C=C/S(=O)(=O)Cc2ccc(OC)c(NCC(=O)O)c2)c(OC)c1	0.988 ± 0.074	1.01 ± 0.025	0.631 ± 0.14	1.04	0.726 ± 0.011	0.772 ± 0.0014	0.198 ± 0.013	0.694 ± 0.069
Cc1ccc(C(=O)Nc2ccc(CN3CCN(C)CC3)c(C(F)(F)F)c2)cc1C#Cc1cnc2cccnn12	0.835 ± 0.055	0.8 ± 0.0099	0.631 ± 0.14	1.01 ± 0.16	0.285 ± 0.064	0.466 ± 0.0028	0.292 ± 0.12	0.668 ± 0.098
CC(C)(C)c1cc(NC(=O)Nc2ccc(-c3cn4c(n3)sc3cc(OCCN5CCOCC5)ccc34)cc2)no1 [Quizartinib (AC220)]	0.994 ± 0.19	0.989 ± 0.086	1.15 ± 0.11	1.095 ± 0.0071	0.789 ± 0.4	1.04 ± 0.014	1.22 ± 0.18	1.26 ± 0.021
CS(=O)(=O)CCNCc1ccc(-c2ccc3ncnc(Nc4ccc(OCc5cccc(F)c5)c(Cl)c4)c3c2)o1 [Lapatinib Ditosylate (Tykerb)]	1.06 ± 0.078	1.02 ± 0.03	0.972 ± 0.04	0.913 ± 0.035	1.27 ± 0.078	1.1 ± 0.042	1.25 ± 0.18	1.16 ± 0.057
CCOc1cc2ncc(C#N)c(Nc3ccc(OCc4ccccn4)c(Cl)c3)c2cc1NC(=O)/C=C/CN(C)C [Neratinib (HKI-272)]	0.817 ± 0.03	0.877 ± 0.1	0.982 ± 0.083	0.541 ± 0.72	0.521 ± 0.3	0.763 ± 0.05	0.53 ± 0.33	0.508 ± 0.7
FC(F)(F)c1ccc(/C=C/c2nc(COc3ccc(CCCCn4ccnn4)cc3)co2)cc1 [Mubritinib (TAK 165)]	0.979 ± 0.03	0.946 ± 0.09	0.771 ± 0.032	0.911 ± 0.1	1 ± 0.094	0.984 ± 0.023	0.639 ± 0.23	0.816 ± 0.49
COC(=O)Nc1ccc(-c2nc(N3CCOCC3)c3cnn(C4CCN(C(=O)OC)CC4)c3n2)cc1	1.13 ± 0.014	1.13 ± 0.028	1.105 ± 0.0071	1.11 ± 0.028	1.07 ± 0.057	0.973 ± 0.053	1.23 ± 0.12	1.11 ± 0.085
CNC(=O)c1nn(C)c2c1C(C)(C)Cc1cnc(Nc3ccc(N4CCN(C)CC4)cc3)nc1-2	1.02 ± 0.2	0.941 ± 0.049	0.659 ± 0.18	1.14 ± 0.099	0.274 ± 0.088	0.3665 ± 0.0035	0.146 ± 0.022	0.845 ± 0.096
Cc1cnc(Nc2ccc(OCCN3CCCC3)cc2)nc1Nc1cccc(S(=O)(=O)NC(C)(C)C)c1	1.07 ± 0.064	1.14 ± 0.16	1.14	0.871 ± 0.04	1.2 ± 0.26	1.14 ± 0.18	1.31 ± 0.22	1.06 ± 0.078
CC(C)(C)Cn1c(N)nc2ccc(-c3[nH]c(C(C)(C)C)nc3-c3ccc(F)cc3)nc21	1.07 ± 0.12	0.931 ± 0.089	0.928 ± 0.071	1.11	1.21 ± 0.05	0.969 ± 0.1	1.45 ± 0.38	1.36 ± 0.014
Cc1cn(-c2cc(NC(=O)c3ccc(C)c(Nc4nccc(-c5cccnc5)n4)c3)cc(C(F)(F)F)c2)cn1 [Nilotinib (AMN-107)]	0.808 ± 0.028	0.935 ± 0.041	0.9715 ± 0.005	0.973 ± 0.053	0.873 ± 0.054	0.708 ± 0.12	0.894 ± 0.028	1.04 ± 0.028
N#CC[C@H](C1CCCC1)n1cc(-c2ncnc3[nH]ccc23)cn1	1.115 ± 0.0071	1.13 ± 0.057	1.09	0.9755 ± 0.0021	1.05 ± 0.15	1.025 ± 0.0071	1.13 ± 0.042	1.09 ± 0.042
COC(=O)c1ccc2c(C(=Nc3ccc(N(C)C(=O)CN4CCN(C)CC4)cc3)c3ccccc3)c(O)[nH]c2c1 [BIBF1120 (Vargatef)]	1.21 ± 0.18	1.04 ± 0.014	1.06 ± 0.028	1.125 ± 0.0071	1.35 ± 0.035	1.03 ± 0.18	0.749 ± 0.54	0.895 ± 0.53
COc1cc(CCc2cc(NC(=O)c3ccc(N4CC(C)NC(C)C4)cc3)n[nH]2)cc(OC)c1 (stereo not given)	0.967 ± 0.1	0.951 ± 0.04	1.04 ± 0.058	1.07 ± 0.05	0.794 ± 0.042	0.718 ± 0.011	0.502 ± 0.34	0.93 ± 0.099
Cc1ccc(C(=O)Nc2cccc(C(F)(F)F)c2)cc1Nc1nc(-c2cccnc2)nc2c1cnn2C	1.07 ± 0.035	1.06	0.912 ± 0.2	1.05 ± 0.042	1.36 ± 0.085	0.925 ± 0.2	1.12 ± 0.099	0.952 ± 0.48
O=C(O)c1ccc2c(c1)nc(Nc1cccc(Cl)c1)c1ccncc12 [cx-4945 (Silmitasertib)]	1 ± 0.057	0.955 ± 0.079	0.839 ± 0.042	1 ± 0.092	0.508 ± 0.15	0.651 ± 0.2	0.627 ± 0.36	0.612 ± 0.1
